Rows were chosen to be rich in hits. Some 4.3% of all compounds tested hit in one or more screens of this group.
CF NFkB inh: blocks PAF-induced NF-kB reporter in cystic fibrosis cells; 0.86% of 360,000 active; inhibition, % at 5 µM; KKLEB NF-kB-GFP reporter, GFP fluorescence overnight;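 active = at least 50% inhibition at 5 µM, scaled per plate between neutral and stimulator controls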;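 note: PAF is a Pseudomonas aeruginosa culture filtrate used as stimulus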
Peg3 promoter: reduces Peg3 promoter-driven luciferase expression in HeLa; HeLa PEG-Prom luciferase reporter, luminescence, overnight; inhibition, % at 20 µM; 1.7% of 360,000 active; AID 588405;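 active = inhibition of at least 50% at 20 µM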
KKLEB tox: CF airway cell cytotoxicity counter-screen; KKLEB CF airway cells viability, ATPlite luminescence, overnight; active compounds read low; cells stimulated with P. aeruginosa culture filtrate; 0.36% of 360,000 active; activity change (cytotoxicity), % at 5 µM; AID 602141;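 active = corrected activity change at or below -50% at 5 µM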
HIF-2a block: inhibitors of HIF-2a; 786-0 RCC cells HIF-2a reporter, luciferase luminescence, overnight; inhibition, % at 18.8 µM; 0.72% of 360,000 active; AID 624352;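 active = inhibition of the luminescence signal of 40% or more relative to plate controls, in a single-dose primary screen at 18.75 µM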
MITF TRPM1 inh: inhibitors of MITF-driven TRPM1 promoter in melanoma cells; SK-MEL-5 TRPM1 promoter luciferase, 24 h; inhibition, % at 12.5 µM; 0.83% of 330,000 active;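 active = mean inhibition across replicates of 60% or more, whatever share of single replicates reaches that level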
CHOP inhibitor: CHOP inhibition in unfolded protein response. 3.8% of 220,000 active. CHO-K1 CHOP-promoter luciferase, tunicamycin-induced, 15-18 h. inhibition, % at 10 µM. AID 2732;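 active = compounds that reduced the stress-induced luciferase reporter signal by more than about 70% of percent inhibition, limit read from the data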
Of the large screens only hits and unclear results are named; the others gave an inactive call.

Cc1cc(C)c(NC(=S)NC(NC(=O)c2ccccc2)C(Cl)(Cl)Cl)c(C)c1 (configuration not stated)	Peg3 promoter 69
CC1CCN(CC(=O)Nc2ccc(S(=O)(=O)N3C(C)CCCC3C)cc2)CC1 (configuration not stated)	none (no result: CHOP inhibitor)
O=C(CCCOc1ccccc1)Nc1ccc(Cl)cn1	CHOP inhibitor 72
Cc1cc(C)n(-c2nc(SCCN(C)C)c3c4c(sc3n2)CCCC4)n1	Peg3 promoter 83
c1ccc2c(c1)CCN(c1nc3ccccc3n3cnnc13)C2	CHOP inhibitor 70 (no result: MITF TRPM1 inh)
O=C(CCCOc1ccccc1)N1CCN(c2ccccc2)CC1	none
CSC1=N/C(=C\c2c(F)cccc2Cl)C(=O)S1	CHOP inhibitor 74
CC1CCN(C(=O)C2CCN(C(=O)c3cc4sccc4n3Cc3ccc(F)cc3)CC2)CC1	CHOP inhibitor 71
CCOC(=O)C(NC(C)=O)C(O)c1ccc([N+](=O)[O-])cc1 (configuration not stated)	none
COc1cc(CNCCO)cc(Cl)c1OCc1ccccc1Cl	none
CCN(CC(=O)NCc1ccc(Cl)cc1)C(=O)C1CCN(S(=O)(=O)c2ccc(OC)c(OC)c2)CC1	none (no result: CHOP inhibitor)
CS(=O)(=O)c1nc(S(=O)(=O)c2ccc(Cl)cc2)c(N2CCOCC2)s1	MITF TRPM1 inh 67 (no result: CHOP inhibitor)
COc1ccc(-c2sc3cc4c(cc3c2C#CC2(N)CCCCC2)OCO4)cc1	Peg3 promoter 93.4 (no result: CHOP inhibitor)
COc1cc2ccccc2cc1C(=O)Nc1ccc(N2CCN(C)CC2)cc1	none (no result: CHOP inhibitor)
COc1ccc(-c2[nH]ncc2/C=C(/C#N)C(=O)NC2CCCCC2)cc1	none
COc1ccc(S(=O)(=O)N(Cc2ccco2)Cc2cc3ccccc3[nH]c2=O)cc1	none (no result: CHOP inhibitor)
COc1ccc(OCc2cccc(C(=O)Nc3ccc(CN4CCCCC4)cc3)c2)cc1	none
C=CCn1c(CCC(O)CCCCC)n[nH]c1=S (configuration not stated)	none
Cc1cc(C)cc(N=c2c([N+](=O)[O-])nn(-c3ccc4c(c3)OCCO4)n2O)c1	none
Cc1[nH]n(-c2ccccc2)c(=O)c1N=Nc1ccc(C(=O)O)cc1	none (no result: CHOP inhibitor)
O=C(O)c1cccc(NC(=O)c2cccc(NC(=O)C3CCCO3)c2)c1 (configuration not stated)	HIF-2a block 47
CC(=O)Oc1ccccc1N(C(C)=O)S(=O)(=O)c1ccc2ccccc2c1	none
CCCn1c(=S)[nH]c2cc(C(=O)N3CCN(c4ccccc4)CC3)ccc2c1=O	none (no result: MITF TRPM1 inh, CHOP inhibitor)
O=C(c1ccc(S(=O)(=O)Nc2cccc(C(F)(F)F)c2)cc1)N1CCN(c2ccccc2O)CC1	none (no result: CHOP inhibitor)
COc1ccc(OC)c(S(=O)(=O)N2CCc3ccccc32)c1	none
CC(C)(C)C(=O)N1CCN(c2ccc(NC(=O)c3ccco3)cc2)CC1	none (no result: CHOP inhibitor)
COc1ccc(Br)cc1C(=O)Nc1cccc(-c2nnc(-c3ccco3)o2)c1	Peg3 promoter 53.1 (no result: CHOP inhibitor)
CCOc1cccc(NC(=O)C2CC(=O)N(C)C(=Nc3cccc(F)c3)S2)c1 (configuration not stated)	CHOP inhibitor 91
N#Cc1ncc(-c2ccc3c(c2)OCCOCCOCCOCCOCCO3)nc1C#N	CHOP inhibitor 106
OC(CNCc1ccccc1F)(c1ccc(F)cc1)c1ccc(F)cc1	CHOP inhibitor 75
COc1ccc(/C=C2\N=C(SC)SC2=O)cc1OC	CHOP inhibitor 79
Cc1ccc(C)c(NS(=O)(=O)c2cc(C(=O)NCCSC3CCCCC3)ccc2C)c1	none
CCOC(=O)C1=CCN(S(=O)(=O)c2ccc(C)cc2)C1c1cccc2ccccc12 (configuration not stated)	none (no result: MITF TRPM1 inh, CHOP inhibitor)
CCC(=O)Nc1ccc(NC(=O)CSc2nnnn2-c2ccc3c(c2)OCCO3)cc1	none
Cc1ccc([N+](=O)[O-])cc1-c1ccc(/C=N\n2nnnc2N)o1	CHOP inhibitor 90
CC(Sc1nnc(C2CC2)n1C1CC1)C(=O)Nc1cccc(S(=O)(=O)N2CCOCC2)c1 (configuration not stated)	none (no result: CHOP inhibitor)
COc1ccc(N=N/C(=C\O)C(=O)c2cccs2)cc1	CF NFkB inh 75.5, CHOP inhibitor 72.4
Cc1ccc(-n2nnnc2Sc2nc([N+](=O)[O-])nn2C)cc1	none
COc1ccc(N2CCN(c3cc(C(=O)NC4CCCCC4)ncn3)CC2)cc1OC	none (no result: MITF TRPM1 inh, CHOP inhibitor)
COc1ccc(C(=O)/C(=C/O)N=Nc2ccc(F)cc2)cc1	none
O=S(=O)(NCC(c1cccnc1)N1CCN(c2ccc(F)cc2)CC1)c1ccc(F)cc1 (configuration not stated)	CHOP inhibitor 94 (no result: MITF TRPM1 inh)
O=C(N/N=C/c1ccc(Cl)cc1)c1cc(-c2cccnc2)nc2ccccc12	CHOP inhibitor 84
COc1ccc(Nc2nc(C)nc3c2nnn3Cc2ccccc2)cc1OC	none
O=c1c(-c2ccccc2)c(-c2ccccc2)oc2cc(O)cc(O)c12	none (no result: CHOP inhibitor)
CCN(CC(=O)Nc1c(F)cccc1F)C(=O)C1CCN(c2ncnc3sc(C)c(C)c23)CC1	none (no result: CHOP inhibitor)
COc1ccc(CCC(=O)Nc2cccc(S(=O)(=O)N3CCCCCC3)c2)cc1OC	none (no result: CHOP inhibitor)
CCCCOc1ccc(/C=C/C(=O)OCC(=O)NC(=O)NCC(C)C)cc1OCC	CHOP inhibitor 72
O=C(Cc1cccs1)Nc1ccccc1-c1nc2ccccc2[nH]1	none (no result: CF NFkB inh, Peg3 promoter, KKLEB tox, HIF-2a block, MITF TRPM1 inh)
NCC(O)C1CCCCCCC1 (configuration not stated)	none (no result: CF NFkB inh, Peg3 promoter, KKLEB tox, HIF-2a block, MITF TRPM1 inh)
C/C(=N\Nc1nc(Cl)c(Cl)cc1Cl)c1ccc(S(=O)(=O)NCc2ccco2)cc1	CHOP inhibitor 87
COCCCNC(=O)c1csc([C@@H]2O[C@H](CO)[C@H](O)[C@H](O)[C@H]2O)n1	none (no result: MITF TRPM1 inh, CHOP inhibitor)
CCOC(=O)c1cc2c(=Cc3ccc(N(C)C)cc3)c3ccccc3n2[n+]1C	MITF TRPM1 inh 86 (no result: CHOP inhibitor)
O=C(O)COc1ccccc1/C=N/Nc1ccc(S(=O)(=O)N2CCOCC2)cc1[N+](=O)[O-]	Peg3 promoter 68
COc1ccccc1NC(=O)c1cc2cc(Br)ccc2cc1O	CHOP inhibitor 87.8
Cc1cccc(N2CCN(C(=O)CCCOc3ccccc3)CC2)c1C	CHOP inhibitor 83.9
CC(C)Cc1nnc(NC(=O)CCC(=O)N2CCN(Cc3ccc(Cl)cc3)CC2)s1	none (no result: CHOP inhibitor)
COC(=O)c1sc(-c2ccc(Cl)cc2)cc1NC(=O)c1ccccc1C(=O)O	none
CCC(C(=O)NC1CCCC1)N(Cc1ccc2c(c1)OCO2)C(=O)c1snc(C(N)=O)c1N (configuration not stated)	none
CCCn1c(C)nc2c(c1=O)c1nc3ccccc3nc1n2CCC1=CCCCC1	CHOP inhibitor 89
COc1ccc(/C(C)=N/NC(=O)c2cccc(S(=O)(=O)N3CCCC3)c2)c(O)c1	MITF TRPM1 inh 73 (no result: CHOP inhibitor)
Cc1cc(NC(=O)COC(=O)C(Nc2ccc(C(F)(F)F)cc2Cl)C(C)C)no1 (configuration not stated)	CHOP inhibitor 101.8
Cc1cccc(NC(=O)CCc2ccc(S(=O)(=O)NC3CCCCC3)cc2)c1	CHOP inhibitor 72

Bioassay records deposited in PubChem BioAssay by several laboratories.
